# Screening data as filed in PubChem.
# BAZ2B block = blocks human BAZ2B; 360,000 tested, 4.4% active; Potency, µM (highest dose often 114 µM), without a hit: at the highest dose activity change, negative = inhibition, most hits filed as inhibitors; AlphaScreen BAZ2B-H3K14Ac peptide displacement; Q9UIF8; AID 504333; further: potency means the concentration at half of the fitted maximal effect; on the % scale 0 is the no-effect control and ±100 the full control effect; nearly all actives have a fitted effect of over 60% in size
#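 In this displacement format the biotinylated H3(5-23) peptide acetylated at Lys14 serves as ligand at 50 nM, with BAZ2B at 50 nM in PBS pH 7.4 containing 0.01% Tween-20. Donor and acceptor beads are 10 ug/mL final.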
# G9a block = inhibitors of human histone lysine methyltransferase G9a | Q96KQ7 | G9a H3K9 monomethylation, AlphaScreen, 2 h | Potency, µM (top dose mostly 102 µM), for the others: at the highest dose activity, negative = inhibition, most hits filed as inhibitors | 350,000 tested, 8.8% active | AID 504332; further: potency means the concentration at half of the fitted maximal effect; on the % scale 0 is the no-effect control and ±100 the full control effect; nearly all actives have a fitted effect of over 75% in size
#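 Compounds were preincubated with 20 nM G9a for 15 min, after which biotinylated H3K9 peptide (500 nM) and SAM (20 uM) started a 2 h room-temperature reaction. Monomethylated product was quantified by antibody-based AlphaScreen chemiluminescence.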
# JMJD2A Tudor = blocks the human JMJD2A Tudor domain. Potency, µM (doses to about 114 µM), for inactives: at the highest dose activity change, negative = inhibition, most hits filed as inhibitors. 390,000 tested, 4.4% active. O75164. AlphaScreen JMJD2A-Tudor / H3K4me3 peptide binding. AID 504339; further: potency means the concentration at half of the fitted maximal effect; on the % scale 0 is the no-effect control and ±100 the full control effect; nearly all actives have a fitted effect of over 50% in size
# Target sequence (O75164 whole entry, looked up, the tested form may be a part): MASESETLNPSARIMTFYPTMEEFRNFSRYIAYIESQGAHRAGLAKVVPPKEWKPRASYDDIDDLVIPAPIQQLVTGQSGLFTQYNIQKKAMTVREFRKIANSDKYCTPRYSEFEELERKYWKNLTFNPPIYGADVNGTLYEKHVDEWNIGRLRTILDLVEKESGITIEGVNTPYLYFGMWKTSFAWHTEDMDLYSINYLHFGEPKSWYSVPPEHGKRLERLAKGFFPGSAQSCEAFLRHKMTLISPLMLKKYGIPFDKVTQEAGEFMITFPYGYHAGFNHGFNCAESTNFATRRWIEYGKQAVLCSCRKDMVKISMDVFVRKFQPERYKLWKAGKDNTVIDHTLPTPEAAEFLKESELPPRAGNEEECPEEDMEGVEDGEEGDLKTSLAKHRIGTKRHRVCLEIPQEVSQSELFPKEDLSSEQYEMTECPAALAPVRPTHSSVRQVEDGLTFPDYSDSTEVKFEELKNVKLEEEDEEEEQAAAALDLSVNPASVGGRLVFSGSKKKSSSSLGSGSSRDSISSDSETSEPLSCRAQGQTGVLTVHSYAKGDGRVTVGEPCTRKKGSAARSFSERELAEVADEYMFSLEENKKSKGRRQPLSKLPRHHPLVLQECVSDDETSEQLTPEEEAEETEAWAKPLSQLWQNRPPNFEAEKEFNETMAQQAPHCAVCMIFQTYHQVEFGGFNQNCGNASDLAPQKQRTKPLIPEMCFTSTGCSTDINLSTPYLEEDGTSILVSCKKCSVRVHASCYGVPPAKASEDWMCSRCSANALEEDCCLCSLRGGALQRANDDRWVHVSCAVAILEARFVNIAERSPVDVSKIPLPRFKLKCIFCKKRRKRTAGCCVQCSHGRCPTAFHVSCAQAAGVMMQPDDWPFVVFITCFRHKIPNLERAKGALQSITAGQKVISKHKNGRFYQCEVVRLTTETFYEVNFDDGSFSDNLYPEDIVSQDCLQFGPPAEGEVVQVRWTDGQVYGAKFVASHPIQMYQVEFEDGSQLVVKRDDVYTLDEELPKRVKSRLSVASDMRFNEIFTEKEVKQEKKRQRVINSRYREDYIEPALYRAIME
# HP1b binding inh = blocks HP1-beta chromodomain binding to methylated histone tails. AID 540317. AlphaScreen HP1-beta / biotin-H3K9me3 peptide binding. 390,000 tested, 0.56% active. Potency, µM (series often up to 114 µM), for inactives: top-dose activity change, negative = inhibition, actives largely listed as inhibitors. P83916; further: potency means the concentration at half of the fitted maximal effect; nearly all actives have a fitted effect of over 70% in size
#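 AlphaScreen: HP1-beta (50 nM) preformed 30 min with biotin-H3(1-18)K9me3 peptide (50 nM) in PBS pH 7.4, 0.01% Tween-20. Compound added for 30 min at RT, then streptavidin donor/nickel chelate acceptor beads (10 ug/mL) for 30 min.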
# CtBP-E1A inh = inhibitors of CtBP/E1A interaction | activity change, % (concentration not given with the values) | AlphaScreen GST-E1A/His-CtBP binding, 1536-well; hits give low values | 340,000 tested, 0.49% active; in the data active means activity change below about -65%; inconclusive means mostly about -30% to -63%; further: on the % scale 0 is the no-effect control and ±100 the full control effect
#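 GST-E1A and His-tagged CtBP (125 nM each as 5X stock) were preincubated with pin-transferred compound for 2 h at 37 °C in the dark, then glutathione donor and nickel acceptor beads were added for 1 h before AlphaScreen reading.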
# Six1-Eya2 inh = inhibitors of human Six1/Eya2 interaction. AID 651725. Q15475+O00167. activity change, % (test concentration not listed). 360,000 tested, 0.56% active. AlphaScreen GST-Six1/His-Eya2 binding, biochemical; hits give low values; in the data active means activity change below about -65%; inconclusive means mostly about -30% to -63%; further: on the % scale 0 is the no-effect control and ±100 the full control effect
#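 Compounds are tested against tagged Six1 and Eya2 proteins bridged by glutathione donor and nickel acceptor beads; after a one-hour incubation at 37 °C without light, AlphaScreen emission is recorded.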
# * = called active by the depositor; ? = inconclusive; . = no result given; [ ] = another dose, or the depositor's remark. The list is not random: actives were taken first. Their share in the collection is about 10%. Unless noted, the call rests on the fitted dose curve; in most records, active means well fitted inhibition curve with a large enough effect; inconclusive means small, poorly fitted or top-dose-only effect; inactive means no such curve, though single readings can be large or run the other way.
SMILES,BAZ2B block,G9a block,JMJD2A Tudor,HP1b binding inh,CtBP-E1A inh,Six1-Eya2 inh
CCCC(=O)C1=C(c2cccc(OC)c2)N(C(=O)CCC)n2c(C)nnc2S1,62.3%,16.4%[59 µM],54.9%,82.3%,.,.
Cc1nn(-c2cccc(Cl)c2)c2nc(-c3ccco3)cc(C(=O)O)c12,?,10µM*,-27.1%,11.0%,-14.1,-7.6
CCOC(=O)N1CCC(N2Cc3cccc(C(=O)Nc4cc(F)ccc4F)c3C2=O)CC1,10.4%,-18.6%,-7.7%,36.4%,-6.1,-0.6
O=C1c2ccccc2NC2(CCCC2)N1O,-28.8%,35.5µM*,-13.0%,24.1%,-1.8,0.1
N#CC(C#N)=C1NC(N)=C(C#N)C(c2ccccc2)=C1C#N,?,3.55µM*,.,.,.,.
O=C(COC(=O)CNC(=O)c1ccccc1)Nc1cc(C(F)(F)F)ccc1Cl,.,.,-13.7%,.,.,.
COc1ccc(OC)c(CCNC(=O)CCc2cn(Cc3cc(C)ccc3C)c3ccccc23)c1,?,?,?,5.9%,.,.
O=[N+]([O-])c1ccc(O)c(NC(=S)Nc2ccccc2)c1,-37.8%,4.47µM*,?,?,-4.9,-13.6
CCCCn1c(N)c(N(CC(C)C)C(=O)c2cc(-c3ccc(OC)c(OC)c3)nc3ccccc23)c(=O)[nH]c1=O,14.8%,?,-9.7%,18.9%,0.0,3.4
CC(C)CC(=O)NC(=S)Nc1ccc(S(=O)(=O)N2CCCC2)cc1,-14.9%,14.1µM*,-19.5%[11.4 µM],-10.1%,.,-1.0
CCn1cc(C(=O)NCc2ccco2)c2cc(OC)c(OC)cc2c1=O,5.1%,?,-16.7%,16.9%,-9.6,-5.8
C=CCOc1c(Cl)cc(Cl)cc1S(=O)(=O)NCCO,.,.,-32.2%,12.9%,-8.3,0.5
CCn1cc(C(=O)NC(=S)Nc2cccc(O)c2)cn1,6.2%,11.2µM*,-3.3%,3.4%,-11.6,-17.0
CCOc1ccc(-c2cc(C(=O)N/N=C(\C)c3cccnc3)c3ccccc3n2)cc1,?,35.5µM*,-12.4%,44.6%,0.4,-2.6
CCn1c(SCC(=O)N(C)CC(=O)Nc2cccc(OC)c2)nnc1-c1ccco1,-1.3%,-29.7%,-15.2%,11.2%,0.0,1.7
CCN(CC)C(=O)c1sc2c(c1C)c(=O)n(Cc1ccccc1)c(=O)n2Cc1ccccc1C,-18.8%,-5.6%[59 µM],-20.0%,5.4%,.,.
CCC(C)(C)n1nnnc1C(c1ccc(OC)c(OC)c1)N1CCN(c2ccc(OC)cc2)CC1 (stereo not drawn),50.1µM*,11.2µM*,28.2µM*,-18.8%,-10.6,-26.8
O=C(Nc1ccccc1C(=O)O)c1cccc(N2C(=O)c3ccccc3C2=O)c1,3.4%,-10.5%,-7.6%,9.0%,-3.2,-13.7
OCc1cccc(-c2csc(C(O)c3ccco3)n2)c1 (stereo not drawn),.,.,.,.,-23.6,-6.7
COc1ccc(-c2csc(C(C)(O)c3cccnc3)n2)cc1 (stereo not drawn),.,.,.,.,1.8,0.1
CCCCCCCCCCC/C=C\C(C)(C)/C=C\CCCC(=O)O,.,7.9%[59 µM],.,.,.,.
CCn1nc(C)c(CN2CCc3c([nH]c4ccccc34)C2c2ccc(F)c(OC)c2)c1C (stereo not drawn),?,50.1µM*,?,-14.9%,-18.6,-23.4
CCOC(=O)C(=O)Cc1cccnn1,.,.,3.55µM*,?,-1.6,?
Cc1nc(N)sc1-c1csc(Nc2ccccc2)n1,50.1µM*,?,?,-38.4%,?,?
Cc1ccccc1C(=O)OCC(=O)NCc1ccco1,.,.,?,-13.6%,-1.5,-7.8
SMILES,BAZ2B block,G9a block,JMJD2A Tudor,HP1b binding inh,CtBP-E1A inh,Six1-Eya2 inh
Nc1nc(N)nc(-c2cc(O)ccc2O)n1,5.8%,12.6%[0.501 µM],-19.6%,38.5%,-12.8,-10.0
COc1cccc(C2C(C#N)=C(N)Oc3c2oc(CO)cc3=O)c1OC (stereo not drawn),-0.9%,?,17.8µM*,-6.1%,-1.3,0.6
CS(=O)(=O)c1ccc(Cl)c(NC(=O)c2ccc(-n3cncn3)c([N+](=O)[O-])c2)c1,.,.,.,.,0.0,1.0
CC1(C)CC(=O)C(C(c2ccc(Br)cc2)C2C(=O)CC(C)(C)CC2=O)C(=O)C1,3.8%,44.7µM*,-24.7%,40.7%,0.2,0.7
COc1cc(C(=O)Oc2c(Sc3ccc(C)cc3)c(C)nn2-c2ccccc2)cc(OC)c1OC,-14.6%,14.1µM*,-29.4%,41.9%,.,.
COc1ccc(C2c3c(ccc4ccccc34)Oc3ncn4nc(-c5ccco5)nc4c32)cc1OC (stereo not drawn),-31.1%,?,-12.8%,8.7%,-0.7,-9.1
CCOC(=O)c1sc(NC(=O)c2c(OC)cccc2OC)nc1C,-6.2%,6.1%[12.7 µM],-15.8%,2.7%,-5.0,4.5
c1cncc(-c2csc(-c3cccnc3)n2)c1,0.3%,-9.7%,-4.6%,33.9%,-3.0,-1.4
COc1ccc(N2CCN(CC(=O)N3c4ccccc4CC3C)CC2)cc1 (stereo not drawn),35.5µM*,8.91µM*,2.82µM*,25.1µM*,-4.9,-3.7
COc1ccc(-n2c(C)cc(/C=C3\SC(=S)NC3=O)c2C)cc1,-11.9%,.,-22.8%,9.3%,.,-6.2
CCN(CC)CCNC(=O)C(=O)Nc1cc2c3c(c1)CC(=O)N3CCC2,-10.5%,?,-29.0%,19.4%,4.5,4.5
Cc1ccc(C(=O)C(NC(=O)c2ccco2)Nc2sc3c(c2C(N)=O)CCCC3)cc1 (stereo not drawn),?,12.6µM*,.,.,.,.
COC(=O)/C(C#N)=C1/C=Cc2ccccc2N1C,3.0%,11.4%[59 µM],-11.4%,29.5%,-0.5,-8.2
CN(C)c1ccc(C(CNC(=O)c2ccc(-c3ccccc3)cc2)N2CCOCC2)cc1 (stereo not drawn),35.5µM*,14.1µM*,.,.,.,.
CC(C)[C@@H](N)C(=O)O,.,-0.5%[59 µM],.,.,.,.
CC(=O)N1CCN(c2ccc(NCc3ccc(F)cc3)cc2)CC1,-34.6%,7.94µM*,?,6.2%,-4.5,-16.2
COc1ccc(C2=NS(=O)(=O)N(C)C(C(=O)Nc3ccc(OC)c(OC)c3)=C2)cc1,?,35.5µM*,?,-21.6%,-11.1,-22.6
COc1ccc(NC(=O)c2ccco2)cc1NC(=O)c1cccc(C)c1OC,?,-0.1%[59 µM],20µM*,-9.0%,.,.
CC(=O)Nc1ccc(CN2CCN(C3CCCC3)C(CCO)C2)cc1 (stereo not drawn),4.9%,.,-8.3%,15.3%,-12.3,3.8
Cc1[nH]c2ccc(C(=O)N3CCN(c4ccc(F)cc4)CC3)cc2c1C,35.5µM*,79.4µM*,50.1µM*,-24.0%,-14.8,-23.8
O=C(CSC1=Nc2ccccc2N=C(c2ccc(F)cc2)C1)NCc1ccc(Cl)cc1,-2.2%,1.3%[59 µM],-5.4%,14.8%[57 µM],.,.
COc1ccc(C(=O)NCCSc2c(C)[nH]c3ccccc23)cc1,70.8µM*,-49.2%[59 µM],-32.8%,15.8%,.,.
